Results on three compounds are retold here after PubChem BioAssay (NCATS).

The target of experiment [1] is Lysosomal acid glucosylceramidase (Homo sapiens) (UniProt P04062). The experiment is described as follows: Glucocerebrosidase-p2 (AID 348; in the data active = potency below about 10 µM; note: potency is the fitted concentration of half-maximal effect). The note with it: purified GBA, blue fluorogenic substrate, 40 min. Summed up:
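Compounds titrated from 0.6 nM upwards against 0.2 nM enzyme in pH 5.9 citric acid/KH2PO4, taurocholate, tween-20; blue fluorogenic substrate 80 uM, 40 min room temperature, stopped and read Ex 365/Em 440 for AC50.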

The target in experiment [2] is Glucocorticoid receptor (Homo sapiens) (UniProt P04150). The experiment in a line: GR-GFP Redistribution (AID 450;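 active = compounds whose dose series gives a full or clear partial fitted curve of increased nuclear translocation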; note: potency is the fitted concentration of half-maximal effect). The note with it: U2OS GR-GFP nuclear translocation, laser cytometry, 2 h.
Glucocorticoid receptor (Homo sapiens), sequence (P04150 whole entry, looked up, the tested form may be a part): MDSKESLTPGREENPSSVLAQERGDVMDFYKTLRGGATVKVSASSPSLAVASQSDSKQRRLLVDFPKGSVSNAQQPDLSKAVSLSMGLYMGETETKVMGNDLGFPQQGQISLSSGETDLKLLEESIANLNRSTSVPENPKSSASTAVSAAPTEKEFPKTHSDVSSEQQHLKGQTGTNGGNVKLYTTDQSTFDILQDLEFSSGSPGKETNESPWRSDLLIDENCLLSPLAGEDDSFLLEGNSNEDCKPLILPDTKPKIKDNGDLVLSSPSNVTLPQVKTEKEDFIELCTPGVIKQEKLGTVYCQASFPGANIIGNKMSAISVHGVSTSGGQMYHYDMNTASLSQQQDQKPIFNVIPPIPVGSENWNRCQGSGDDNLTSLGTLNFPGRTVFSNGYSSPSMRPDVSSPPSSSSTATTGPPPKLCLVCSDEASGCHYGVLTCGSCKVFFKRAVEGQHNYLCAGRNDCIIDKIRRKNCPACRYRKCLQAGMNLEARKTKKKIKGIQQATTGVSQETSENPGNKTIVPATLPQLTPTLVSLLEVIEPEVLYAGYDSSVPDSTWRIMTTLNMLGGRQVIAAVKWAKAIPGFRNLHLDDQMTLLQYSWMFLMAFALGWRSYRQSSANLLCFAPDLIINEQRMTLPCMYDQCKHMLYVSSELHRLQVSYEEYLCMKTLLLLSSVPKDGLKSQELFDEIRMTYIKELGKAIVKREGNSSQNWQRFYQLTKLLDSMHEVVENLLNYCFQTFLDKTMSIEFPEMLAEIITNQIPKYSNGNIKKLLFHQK
The target is the same in experiment [3]. The experiment is described as follows: GR-EFC Redistribution (AID 451; calls by dose curve; note: potency is the fitted concentration of half-maximal effect). The note with it: CHO-K1 GR-EFC translocation, beta-gal luminescence, 2 h. Summed up: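 CHO-K1 cells expressing nuclear EA and GR-ED fragments of b-gal; compounds titrated up to 46 uM final, 2 h at 37 C. GR nuclear translocation read as complemented b-gal luminescence after 1 h RT detection.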

Experiment [4] addresses Mitogen-activated protein kinase 10 (Mus musculus) (UniProt Q61831). The experiment is described as follows: JNK3 AlphaScreen Assay (AID 530; active = well fitted curve in either direction with a large enough effect, not every such curve was filed as active;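 note: kinase came from lysate of stimulated human HepG2 cells; signal reports phosphorylation of biotinylated GST-cJun 1-79 at Ser73 with 10 µM ATP; % is set by controls: 0 for no effect and ±100 for the full control effect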). To be noted: JNK3 lysate, c-Jun phosphorylation; series mostly up to 57.1 µM. Summed up: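 Pre-activated (IL-1β/TNFα) JNK3 in HepG2 lysates phosphorylates biotin-GST-cJun(1-79), 10 uM ATP; anti-phospho-cJun(Ser73) AlphaScreen read at room temperature, pH 7.6 Tris buffer. Compounds pre-incubated 15 min as titrations.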

For experiment [5], the target named is 3',5'-cyclic-AMP phosphodiesterase 4B (Homo sapiens) (UniProt Q07343). The experiment in a line: qHTS Assay for Inhibitors of PDE-IV (AID 607; active = well fitted activation curve with a large enough effect in the main read-out, with a control signal flat, not every such curve was filed as active; note: % of control where 0% means no effect). To be noted: HEK293 ACTOne CNG channel cells, membrane potential fluorescence; series mostly up to 22.9 µM. In short, it runs like this:
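The readout is membrane depolarisation from a cAMP-sensing CNG channel, detected with a potential dye at ex 535/em 590. Cells were HEK293-derived (endogenous PDE-IV) at 1000 cells/well, titrated up to 22.9 uM final.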

Experiment [6] can be described thus: qHTS Assay for Lipid Storage Modulators (AID 1519; calls by dose curve). To be noted: Drosophila S3 cells, BODIPY lipid droplet/cell ratio, laser cytometry, cells loaded with oleic acid; for activity change, negative = inhibition: at 57.5 µM (top of the series). In short, it runs like this: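 Cells seeded at 5,000 per well were treated with compounds over a concentration series and loaded with oleic acid (400 uM, as added). Lipid droplet fluorescence (488 nm excitation, 500-530 nm channel) was read by laser-scanning cytometry and normalized to 20 uM Triacsin C.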
(In qHTS, concentration-response curves come from the screen itself.)

Experiment [7] can be described thus: Counterscreen qHTS for small molecule stabilizers of the endoplasmic reticulum resident proteome: GLuc-NoTag assay (AID 1508627).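 Note: 0% = thapsigargin alone and -100% = DMSO vehicle control.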 To be noted: Gaussia luciferase NoTag secretion counterscreen, luminescence, thapsigargin 100 nM for final 4 h; series mostly up to 76.4 µM. Summed up:
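SH-SY5Y cells stably expressing constitutively secreted GLuc without SERCaMP tag, exposed to compound for 19 hr, then to 100 nM thapsigargin for 4 hr at 37C. Medium luciferase was read by coelenterazine luminescence without lysis.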
(Counterscreens check selectivity or assay interference.)

A short description of experiment [8]: Confirmatory qHTS for small molecule stabilizers of the endoplasmic reticulum resident proteome: Secreted ER Calcium Modulated Protein (SERCaMP) assay (AID 1508628). Note: nearly all actives have a fitted effect of over 40% in size. Note: potency is the fitted concentration of half-maximal effect. To be noted: SERCaMP secreted luciferase ER calcium/proteostasis reporter; series mostly up to 76.3 µM. Summed up: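 SH-SY5Y cells stably expressing GLuc-SERCaMP, treated 16 h with compound (primary 1.53, 7.67, 38.3 uM; confirmation 11 concentrations, up to 76.6 uM), then 100 nM thapsigargin for 4 h. Secreted Gaussia luciferase in medium read by coelenterazine luminescence.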

Experiment [9] in a line: AP1 Signaling Pathway (AID 357; active = well fitted curve in either direction with a large enough effect, not every such curve was filed as active;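 note: ME-180 reporter cells stimulated with EGF at its EC50 level; % is set by controls: 0 for no effect and ±100 for the full control effect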). To be noted: ME-180 AP-1-bla reporter, EGF-induced, beta-lactamase ratio, 5 h; at 7.69 µM (top of the series) unless noted. In short, it runs like this:
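Read-out was the 460nm/530nm emission ratio (excitation 405nm) after CCF4 loading for 2.5 hours at room temperature. Cells carried an AP-1-driven beta-lactamase reporter, were stimulated with EC50 EGF plus compound for 5 hours, and AC50 values came from titrations.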

Experiment [10] is described as follows: NFAT Signaling Pathway (AID 444; active = well fitted curve in either direction with a large enough effect, not every such curve was filed as active;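 note: carbachol stimulus at about its EC50 of 1 µM final; % is set by controls: 0 for no effect and ±100 for the full control effect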). The note with it: Jurkat NFAT-bla M1, carbachol, beta-lactamase ratio, 5 h; at 7.69 µM (top of the series) unless noted. Summed up: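 Jurkat cells with NFAT-driven β-lactamase reporter and co-expressed M1 receptor, stimulated with carbachol (final 1 uM, ~EC50), compound titration, 5 h at 37 °C. CCF4 loaded 1 h at RT; 460/530 nm ratio gave %activity and AC50.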

A short description of experiment [11]: Stat Signaling Pathway (AID 446; active = well fitted curve in either direction with a large enough effect, not every such curve was filed as active;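 note: ME-180 cervical cancer cells given 40 pM IL-6 alongside compound; SIE-controlled beta-lactamase reporter measured as 460/530 nm FRET emission ratio; % is set by controls: 0 for no effect and ±100 for the full control effect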). The note with it: ME-180 SIE beta-lactamase reporter, IL-6 stimulated, 5 h; at 7.69 µM (top of the series) unless noted. In short, it runs like this:
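Screening format detects activators and inhibitors alike: ME-180 SIE-bla cells stimulated at 40 pM IL-6 for 5 hrs with compound, then dual-emission beta-lactamase read at 405 nm excitation.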

Experiment [12] deals with Cytochrome P450 1A2 (Homo sapiens) (UniProt P05177). The experiment in a line: p450-cyp1a2 (AID 410; calls by dose curve; note: potency is the fitted concentration of half-maximal effect). To be noted: recombinant CYP1A2, luciferin-ME demethylation, luminescence; series mostly up to 57 µM. In short, it runs like this: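 Luminescent readout of luciferin formed from Luciferin-ME by human CYP1A2; data normalized against complete inhibition by 57 uM furafylline. Enzyme 20nM, substrate 100uM at Km, 100mM KPO4 buffer, 60 min reaction at room temperature.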
Cytochrome P450 1A2 (Homo sapiens), sequence (P05177 whole entry, looked up): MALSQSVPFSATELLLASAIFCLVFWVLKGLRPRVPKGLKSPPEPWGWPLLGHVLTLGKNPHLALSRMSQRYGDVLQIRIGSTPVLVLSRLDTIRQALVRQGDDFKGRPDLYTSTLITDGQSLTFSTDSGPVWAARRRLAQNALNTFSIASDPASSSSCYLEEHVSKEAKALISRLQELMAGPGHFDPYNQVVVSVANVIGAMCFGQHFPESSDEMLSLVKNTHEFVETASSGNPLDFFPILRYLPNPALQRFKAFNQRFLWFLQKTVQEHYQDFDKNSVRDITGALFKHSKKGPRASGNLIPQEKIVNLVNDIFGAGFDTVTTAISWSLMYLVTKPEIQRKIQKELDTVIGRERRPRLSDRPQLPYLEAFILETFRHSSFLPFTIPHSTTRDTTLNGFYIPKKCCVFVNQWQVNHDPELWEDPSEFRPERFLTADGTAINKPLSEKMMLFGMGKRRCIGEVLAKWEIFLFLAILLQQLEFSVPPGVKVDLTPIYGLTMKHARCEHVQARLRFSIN

Experiment [13] deals with Cytochrome P450 2C9 (Homo sapiens) (UniProt P11712). The experiment in a line: qHTS Assay for Inhibitors and Substrates of Cytochrome P450 2C9 (AID 883). Note: % is set by controls: 0 for no effect and ±100 for the full control effect; nearly all actives have a fitted effect of over 60% in size. The note with it: recombinant CYP2C9, luciferin-H luminescence, 60 min; series mostly up to 57.1 µM. Summed up:
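Signal: luciferase luminescence reporting luciferin produced by CYP2C9. Conditions: 10nM enzyme, Luciferin-H 100uM at KM, 25mM KPO4, 37C, 60 min NADPH-driven reaction. Reference: 57uM sulphaphenazole as 100% inhibition.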

Experiment [14] addresses Cytochrome P450 3A4 (Homo sapiens) (UniProt P08684). The experiment is described as follows: qHTS Assay for Activators of Cytochrome P450 3A4 (AID 885). Note: nearly all actives have a fitted effect of over 65% in size. The note with it: recombinant CYP3A4, Luciferin-PPXE luminescence, 60 min; series mostly up to 57.1 µM. In short, it runs like this: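 Steps: enzyme/substrate mix dispensed; compound added, 10 min RT; NADPH regeneration solution added, 60 min RT; luciferin detection buffer stops reaction; 20 min later luminescence measured.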

The target in experiment [15] is Cytochrome P450 2D6 (Homo sapiens) (UniProt P10635). The experiment in a line: qHTS Assay for Inhibitors and Substrates of Cytochrome P450 2D6 (AID 891). Note: potency is the fitted concentration of half-maximal effect; nearly all actives have a fitted effect of over 60% in size. The note with it: recombinant CYP2D6, luciferin-ME EGE luminescence; series mostly up to 57.1 µM. Summed up:
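Human CYP2D6 (5 nM) with 30 uM Luciferin-ME EGE (at Km) in 100 mM KPO4, compound preincubated 10 min, then NADPH regeneration system for 60 min at room temperature. Luciferin read by luminescence; normalized to 1.43 uM quinidine.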

Experiment [16] can be described thus: Confirmation and Secondary Assay for Modulators of Hemoglobin Beta Chain Splicing at IVS2 654 locus (AID 910).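 Note: HeLa cells stably carrying EGFP split by mutant beta-globin IVS2-654 intron; % of control where 0% means no effect.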 The note with it: HeLa EGFP-654 splicing reporter, GFP fluorescence, 48 h; series mostly up to 38.3 µM. Summed up: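 HeLa cells stably expressing EGFP interrupted by β-globin IVS2-654 intron, seeded overnight in Opti-MEM/2% FCS, then treated 2 days at 37 °C. Restored splicing read as total peak GFP intensity per well by laser scanning cytometry (488 nm excitation, 500–520 nm emission); 500 nM antisense PNA as control.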

Experiment [17] is described as follows: Confirmation and Secondary Assay for Modulators of Hemoglobin Beta Chain Splicing at IVS2 705 locus (AID 930).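 Note: HeLa cells stably expressing the EGFP-705 splicing reporter; GFP fluorescence per well restored by corrected splicing of the IVS2-705 intron in EGFP; % of control where 0% means no effect.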 To be noted: HeLa EGFP-705 splicing reporter, GFP fluorescence, 48 h; series mostly up to 38.3 µM. Summed up:
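Fluorescence gain (488 nm laser, 500-520 nm PMT) reflects restored correct splicing of a mutant IVS2-705 intron inside EGFP in stably transfected HeLa cells after 2-day compound treatment.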

Experiment [18] has as its target Ubiquitin carboxyl-terminal hydrolase 1 (Homo sapiens) (UniProt O94782). The experiment in a line: Inhibitors of USP1/UAF1: Pilot qHTS (AID 504865).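 Note: rhodamine fluorescence freed from ubiquitin-rhodamine substrate followed over time; top concentration of the series differs between compounds; % is set by controls: 0 for no effect and ±100 for the full control effect; nearly all actives have a fitted effect of over 35% in size.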 The note with it: purified USP1/UAF1, Ub-rhodamine cleavage fluorescence; series mostly up to 54.9 µM. Summed up:
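In 50mM HEPES pH 7.8 containing 0.5mM EDTA, 1mM TCEP, 0.1 mg/ml BSA and 0.01% Tween-20, 1nM USP1/UAF1 is exposed to compound for 15 min, then Ub-Rho (150nM final) is added and fluorescence is read over time.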

A short description of experiment [19]: Cell Viability qHTS for small molecule stabilizers of the endoplasmic reticulum resident proteome (AID 1508629). To be noted: cell viability counter-screen, 100 nM thapsigargin for final 4 h.
Where [20] appears, read: measured here: cell count channel max response.
[21] abbreviates: measured here: lipid channel max response.

Inconclusive results are not listed. Active and inactive are the calls of the source. Unless noted, calls come from the whole dose curve; as a rule, active = well fitted curve in the direction sought with a large enough effect; inconclusive = small, poorly fitted or top-dose-only effect, or another doubt; inactive = no such curve, though single readings can be large; an effect the other way counts as inactive or inconclusive.

3',5'-cyclic-AMP phosphodiesterase 4B (Homo sapiens), sequence (Q07343 whole entry, looked up): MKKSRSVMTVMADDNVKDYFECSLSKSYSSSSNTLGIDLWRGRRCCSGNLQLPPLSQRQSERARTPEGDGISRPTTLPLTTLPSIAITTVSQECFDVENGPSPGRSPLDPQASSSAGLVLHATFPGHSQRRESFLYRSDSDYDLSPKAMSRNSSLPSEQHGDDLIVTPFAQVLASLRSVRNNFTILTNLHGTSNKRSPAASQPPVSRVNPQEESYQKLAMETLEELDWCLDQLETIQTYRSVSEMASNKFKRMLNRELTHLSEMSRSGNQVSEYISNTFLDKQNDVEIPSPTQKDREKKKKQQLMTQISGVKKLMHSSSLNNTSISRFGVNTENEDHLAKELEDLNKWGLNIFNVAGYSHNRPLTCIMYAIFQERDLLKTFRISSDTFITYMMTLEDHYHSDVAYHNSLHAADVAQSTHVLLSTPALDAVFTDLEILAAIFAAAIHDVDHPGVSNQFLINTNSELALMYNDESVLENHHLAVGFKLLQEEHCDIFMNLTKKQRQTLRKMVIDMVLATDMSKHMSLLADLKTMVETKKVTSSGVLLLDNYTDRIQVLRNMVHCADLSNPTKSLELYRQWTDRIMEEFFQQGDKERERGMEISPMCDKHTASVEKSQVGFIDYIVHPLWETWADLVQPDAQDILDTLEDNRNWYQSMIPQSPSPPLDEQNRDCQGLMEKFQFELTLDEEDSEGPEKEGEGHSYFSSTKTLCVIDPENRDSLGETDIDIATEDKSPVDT
Lysosomal acid glucosylceramidase (Homo sapiens), sequence (P04062 whole entry, looked up): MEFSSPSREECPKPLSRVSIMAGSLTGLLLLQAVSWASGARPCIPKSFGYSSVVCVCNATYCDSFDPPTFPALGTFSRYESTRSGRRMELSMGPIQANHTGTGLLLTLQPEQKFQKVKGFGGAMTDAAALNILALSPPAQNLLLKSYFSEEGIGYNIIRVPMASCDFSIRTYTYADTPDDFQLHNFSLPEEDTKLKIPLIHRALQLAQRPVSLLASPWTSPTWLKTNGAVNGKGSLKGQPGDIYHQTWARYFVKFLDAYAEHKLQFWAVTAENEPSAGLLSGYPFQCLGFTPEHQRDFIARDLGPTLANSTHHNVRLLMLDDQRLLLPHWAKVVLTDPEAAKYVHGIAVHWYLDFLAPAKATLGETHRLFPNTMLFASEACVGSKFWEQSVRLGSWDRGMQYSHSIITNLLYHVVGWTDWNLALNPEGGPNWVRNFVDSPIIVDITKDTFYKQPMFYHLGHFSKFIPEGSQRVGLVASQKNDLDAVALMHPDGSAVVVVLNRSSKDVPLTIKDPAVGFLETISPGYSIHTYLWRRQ
Cytochrome P450 2D6 (Homo sapiens), sequence (P10635 whole entry, looked up): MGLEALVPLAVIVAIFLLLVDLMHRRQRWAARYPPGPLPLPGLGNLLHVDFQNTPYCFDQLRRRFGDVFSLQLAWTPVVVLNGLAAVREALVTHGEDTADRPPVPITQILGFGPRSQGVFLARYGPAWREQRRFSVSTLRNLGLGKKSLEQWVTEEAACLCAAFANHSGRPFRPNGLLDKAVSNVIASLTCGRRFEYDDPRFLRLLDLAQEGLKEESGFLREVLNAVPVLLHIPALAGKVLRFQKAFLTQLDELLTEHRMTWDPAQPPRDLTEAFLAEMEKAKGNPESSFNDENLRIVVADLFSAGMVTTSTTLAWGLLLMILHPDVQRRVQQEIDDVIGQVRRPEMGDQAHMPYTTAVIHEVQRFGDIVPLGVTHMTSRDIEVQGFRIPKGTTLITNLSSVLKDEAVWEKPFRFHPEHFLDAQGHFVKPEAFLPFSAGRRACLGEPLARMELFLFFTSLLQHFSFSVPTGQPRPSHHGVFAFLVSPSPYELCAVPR
Cytochrome P450 3A4 (Homo sapiens), sequence (P08684 whole entry, looked up): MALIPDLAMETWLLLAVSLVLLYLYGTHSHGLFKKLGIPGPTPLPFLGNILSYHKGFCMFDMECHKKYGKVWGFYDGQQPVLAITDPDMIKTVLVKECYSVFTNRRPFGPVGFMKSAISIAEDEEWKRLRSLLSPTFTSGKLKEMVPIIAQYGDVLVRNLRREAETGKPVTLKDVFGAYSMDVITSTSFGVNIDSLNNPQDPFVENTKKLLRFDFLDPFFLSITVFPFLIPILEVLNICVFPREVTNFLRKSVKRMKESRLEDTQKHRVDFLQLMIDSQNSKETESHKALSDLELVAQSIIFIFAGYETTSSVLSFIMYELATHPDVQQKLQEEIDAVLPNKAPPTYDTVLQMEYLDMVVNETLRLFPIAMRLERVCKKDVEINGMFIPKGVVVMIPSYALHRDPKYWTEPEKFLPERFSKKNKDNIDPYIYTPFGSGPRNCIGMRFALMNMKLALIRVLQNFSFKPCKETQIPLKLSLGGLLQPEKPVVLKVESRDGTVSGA
Ubiquitin carboxyl-terminal hydrolase 1 (Homo sapiens), sequence (O94782 whole entry, looked up): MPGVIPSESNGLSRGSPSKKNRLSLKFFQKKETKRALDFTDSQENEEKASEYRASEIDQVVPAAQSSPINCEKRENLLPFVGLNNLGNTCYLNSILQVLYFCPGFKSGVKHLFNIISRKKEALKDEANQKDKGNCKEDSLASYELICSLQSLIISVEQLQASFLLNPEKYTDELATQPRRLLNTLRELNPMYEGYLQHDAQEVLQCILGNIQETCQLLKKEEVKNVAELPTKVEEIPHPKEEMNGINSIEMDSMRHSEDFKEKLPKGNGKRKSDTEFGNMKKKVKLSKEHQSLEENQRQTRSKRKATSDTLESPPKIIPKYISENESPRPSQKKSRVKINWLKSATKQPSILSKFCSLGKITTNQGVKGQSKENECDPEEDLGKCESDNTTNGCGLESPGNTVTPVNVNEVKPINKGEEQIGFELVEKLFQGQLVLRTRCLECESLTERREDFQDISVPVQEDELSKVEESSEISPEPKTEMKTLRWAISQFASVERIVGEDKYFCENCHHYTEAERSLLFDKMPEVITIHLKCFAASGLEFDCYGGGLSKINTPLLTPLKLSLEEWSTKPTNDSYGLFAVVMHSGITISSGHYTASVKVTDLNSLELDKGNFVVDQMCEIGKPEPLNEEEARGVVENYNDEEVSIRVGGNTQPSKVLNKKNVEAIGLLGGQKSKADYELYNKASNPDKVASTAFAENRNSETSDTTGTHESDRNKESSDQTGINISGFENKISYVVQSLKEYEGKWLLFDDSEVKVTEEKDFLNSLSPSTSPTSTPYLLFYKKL
Cytochrome P450 2C9 (Homo sapiens), sequence (P11712 whole entry, looked up): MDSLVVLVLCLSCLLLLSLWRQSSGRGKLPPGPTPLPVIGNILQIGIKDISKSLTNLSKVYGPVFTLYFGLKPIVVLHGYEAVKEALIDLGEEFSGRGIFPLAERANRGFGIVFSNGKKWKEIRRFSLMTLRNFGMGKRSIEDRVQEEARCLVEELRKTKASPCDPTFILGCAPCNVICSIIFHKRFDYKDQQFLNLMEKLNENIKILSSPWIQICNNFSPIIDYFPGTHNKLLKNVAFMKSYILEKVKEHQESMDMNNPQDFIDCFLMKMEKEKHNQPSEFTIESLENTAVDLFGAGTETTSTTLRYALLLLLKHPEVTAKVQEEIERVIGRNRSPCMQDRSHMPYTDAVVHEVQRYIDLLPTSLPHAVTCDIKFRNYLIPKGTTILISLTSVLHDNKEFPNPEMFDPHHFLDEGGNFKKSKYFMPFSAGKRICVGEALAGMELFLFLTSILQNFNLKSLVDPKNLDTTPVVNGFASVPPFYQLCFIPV

In the case of `COc1ccc(-c2nc3cnc(N4CCNCC4)nc3n(-c3ccccc3)c2=O)cc1`, the Potency in experiment [1] was > 11.4 µM (inactive); in experiment [2] it was > 9.22 µM (inactive); in experiment [3], > 46 µM (inactive). Moreover, the result in experiment [4] was inactive. In addition, the Potency entry in experiment [5], in experiment [7] and in [8] was “inactive” throughout. Further, in experiment [6], the activity change, negative = inhibition is 3% (inactive). Further, the values for the max response in experiment [6] (setting [20]) and in [6] (setting [21]) were 10.3% and 4.43%, respectively.
Turning to `O=c1c(-c2ccc(Cl)cc2)nc2cnc(Oc3ccccc3)nc2n1C1CC1`, the Potency in experiment [1] was > 11.4 µM (inactive); in experiment [2] it was > 9.22 µM (inactive); in experiment [3], > 46 µM (inactive); in experiment [8], 35.5 µM (active). Further, the activity change, negative = inhibition in experiment [9] was -21% (inactive); in [10], -2.33% (inactive). Also, in [11], the activity, negative = inhibition was -4.95% (inactive). For the same compound, the result in experiment [4] was inactive. The Potency result in experiment [5] and in experiment [7] was “inactive” each time.
For the compound `COc1ccc(CNc2ncnc3ccc(-c4ccccc4CN(C)C)cc23)c(OC)c1`, the figures for the activity change, negative = inhibition in experiment [9], in experiment [13] and in [6] were 7.23% (inactive), 2.97% [at 2.29 µM] (inactive) and 3.46% (inactive), respectively. Also, the Potency is 31.6 µM (active) in [12]; > 46 µM (inactive) in experiment [2]; > 46 µM (inactive) in experiment [3]; 1.26 µM (active) in experiment [15]; 7.94 µM (active) in experiment [8]. Also, the activity, negative = inhibition in experiment [11] was -15.7% (inactive). Moreover, the result in experiment [4], in experiment [16] and in experiment [17] was inactive. Further, the Potency entry in [14], in [18] and in experiment [7] was “inactive” throughout. Further, the results for the max response in experiment [6] (setting [20]), in experiment [6] (setting [21]) and in experiment [19] were 4.91%, 8.13% and 6.24% (inactive), respectively.
